Bioassay records from PubChem BioAssay.
A selection: hits, their analogues and other compounds. The true share with any hit is near 0.45%.
FMDV FLuc = Primary qHTS Assay for Foot and Mouth Disease Virus Antivirals against NCGC Sytravon and CBC Compound Libraries: Firefly Luciferase Signal | AID 1745856, 2022 | FMDV antiviral cell assay, firefly luciferase signal | 120,000 tested, 0.23% active | Potency, µM (titrated, usually from 57.5 µM), usual class: inhibitors; also: nearly all actives have a fitted effect of over 60% in size
FMDV Renilla = Primary qHTS Assay for Foot and Mouth Disease Virus Antivirals against NCGC Sytravon and CBC Compound Libraries: Renilla Luciferase Signal. 120,000 tested, 0.32% active. Potency, µM (titrated, usually from 57.5 µM), actives largely listed as inhibitors. FMDV replicon cells, Renilla luciferase signal; also: nearly all actives have a fitted effect of over 55% in size
Each line names hits and unclear results; the compound was inactive in the other large screens; ! = not active in a repeat. Calls follow the shape of the full dose curve.

CC(=O)OC1CCC2(C=O)[C@H]3CCC4(C)C(C5=CC(=O)OC5)CCC4(O)[C@@H]3CCC2(O)C1 (stereo partly drawn)	FMDV FLuc 1.41µM, FMDV Renilla 2.51µM
Cn1c(=O)c2c(nc(N(CCO)CCO)n2Cc2ccccc2)n(C)c1=O	none
COc1ccc(Cl)cc1NC(=O)COC(=O)c1sc2ccccc2c1Cl	none
CCCNC(=O)C(C)Sc1nc(CCC)cc(=O)[nH]1 (stereo not drawn)	none
COC(=O)c1ccc(NS(=O)(=O)c2ccc(-n3cccn3)cc2)cc1	none
COc1ccc(CNC(=O)C(C)OC(=O)c2ccc3c(c2)NC(=O)CS3)cc1OC (stereo not drawn)	FMDV FLuc 25.1µM, FMDV Renilla inconclusive
Cc1cc(O)c2c(C)c(CC(=O)NC3CCCCCC3)c(=O)oc2c1	none
COc1ccccc1CNC(=O)c1c(O)nc2c(C)cccn2c1=O	FMDV FLuc inconclusive, FMDV Renilla 35.5µM
CCCNC(=O)CCc1c[nH]c2ccccc12	none
Cc1ccc(NC2c3ccccc3-c3ccccc32)cc1	none
O=C(O)CCC(=O)N1N=C(c2ccsc2)CC1c1ccc2nccnc2c1 (stereo not drawn)	none
CN(CC(=O)NC(=O)NC(C)(C)C)c1ccccc1	none
CCn1nc(C(=O)Nc2ccnn2C2CCCC2)c2ccccc2c1=O	none
CCc1nc(NCc2ccncc2)c(C#N)c2c1CCCC2	FMDV FLuc 7.1µM, FMDV Renilla inconclusive
N#Cc1ccc(C(=O)Nc2ccc3nc(CCc4ccccc4)[nH]c3c2)cc1	none
CC(=O)Nc1ccc(NC(=O)C(C)OC(=O)c2ccc3c(c2)NC(=O)CS3)cc1 (stereo not drawn)	none
COc1ccc(-c2c(C)oc3cc(OS(=O)(=O)c4ccc(C)cc4)ccc3c2=O)cc1	FMDV FLuc 3.2µM, FMDV Renilla 2.2µM
O=C(c1ccnc(Cl)c1)N1CCC(c2nc3cc(C(F)(F)F)ccc3s2)CC1	FMDV FLuc 11.2µM, FMDV Renilla inconclusive
N#Cc1ccc(CN2CCN(C(=O)c3ccc(Cn4nnc5ccccc54)cc3)CC2)cc1	FMDV FLuc 6.31µM, FMDV Renilla 5.01µM
CCc1ccccc1NS(=O)(=O)c1ccc(C(F)(F)F)cc1	none
O=C(CCC(=O)N/N=C/c1ccccc1[N+](=O)[O-])N/N=C/c1ccccc1[N+](=O)[O-]	none
O=C(Nc1ccc(N2CCN(Cc3ccccc3)CC2)cc1)c1cnc2ccccc2n1	FMDV FLuc inconclusive, FMDV Renilla 7.9µM
CCc1ccc(NC(=O)C(C)N2CCN(c3cccc(C(F)(F)F)c3)CC2)cc1 (stereo not drawn)	none
O=[N+]([O-])c1ccc(/C=N/NC(=S)Nc2ccccc2)cc1	none
O=S(=O)(c1cccc(F)c1)N1CCC(Oc2ccc(-n3cnnn3)cc2)CC1	FMDV FLuc 22.4µM, FMDV Renilla inconclusive
COc1ccc2cc(/C=C(/C#N)c3nc4ccccc4[nH]3)ccc2c1	FMDV Renilla 10µM
Cn1c(=O)c2c(nc(NCc3ccccc3)n2Cc2ccccc2)n(C)c1=O	none
O=S(=O)(c1ccccc1)c1nc(-c2cccs2)oc1N1CCCCC1	none
CCc1c(C)sc(NC(=O)C(F)(F)C(F)(F)C(F)(F)C(F)(F)F)c1C#N	FMDV FLuc 22µM, FMDV Renilla 25µM
Cc1ccc(C)c(NC(=O)c2ccc3ncsc3c2)c1	none
Cc1ccccc1OCc1nc(C#N)c(N2CCC(C)CC2)o1	none
CN1CCN(c2ccc(C#N)cc2)CC1	FMDV FLuc 2.82µM
CCOc1ccc(NC(=O)C(C)Oc2cc(C)cc(C)c2)c2cccnc12 (stereo not drawn)	none
Cc1ccc(NS(=O)(=O)c2ccc(-c3cnc(C4CC4)o3)cc2)cc1F	none
COc1cc(OC)c(NC(=O)NCc2ccc3c(c2)CCN3C(C)=O)cc1Cl	none
Clc1cccc(-c2nc(CN3CCCC3c3nnc4ccccn34)co2)c1 (stereo not drawn)	none
Cc1cc(NCc2ccccc2Cl)n2cnnc2n1	FMDV FLuc inconclusive, FMDV Renilla 15.8µM
Cc1ccccc1OCC(O)Cn1c(=N)n(CCN2CCCCC2)c2ccccc21 (stereo not drawn)	none
COc1cc(C=C2CCC/C(=C\c3ccc(O)c(OC)c3)C2=O)ccc1O	FMDV FLuc 22.4µM, FMDV Renilla inconclusive
Cc1ccc2cccc(NC(=O)COc3ccc(C(C)(C)C)cc3)c2n1	none
CCc1c(C)sc(NC(=O)C(C)(C)C)c1C#N	none
COc1ccc(-c2nc3cc(NC(=O)c4cccc([N+](=O)[O-])c4)ccc3o2)cc1	none
O=Cc1ccc(OCC2CC2)c2ccccc12	FMDV FLuc inconclusive, FMDV Renilla 5.62µM
CCOCCCNC(=O)CSCc1nc(-c2ccc(C)cc2)oc1C	none
COc1ccc(Nc2cc(C)nc3ccc(Cl)cc23)cc1	none
CCN1CCN(Cc2cc(=O)oc3cc(-c4ccccc4)c(O)cc23)CC1	none
Nc1nccnc1C(=O)NCc1ccccc1	none
CC(=O)c1c(-c2ccc(C)cc2)nc2n(CCN3CCOCC3)c3ccccc3n12	none
CC(=O)c1ccccc1NC(=O)C1(c2ccccc2)CC1	none
Cc1nc(NC(=O)c2ccccc2)sc1-c1csc(Nc2ccccc2Cl)n1	none
COc1ccc2[nH]c(C)c(CCNCc3cccc(F)c3)c2c1	none
Cc1ccccc1-n1c(/C=C/c2ccc(O)cc2)nc2ccccc2c1=O	FMDV Renilla inconclusive
CC(=O)N1CCN(C(=O)c2cc(-c3cccs3)nc3ccccc23)CC1	none
CCOC(=O)c1[nH]c2ccccc2c1NC(=O)CCN1CCCCC1	none
O=C(CC12CC3CC(CC(C3)C1)C2)Nc1ccccc1C(=O)Cc1ccccc1	none
COc1ccc(NS(=O)(=O)c2ccc(-n3cccn3)cc2)cc1OC	FMDV FLuc 8.9µM, FMDV Renilla inconclusive
Cc1nc(-c2ccc(C)c(N3CCN(C(=O)Nc4cccc(Cl)c4C)CC3)c2)no1	FMDV FLuc 25µM, FMDV Renilla inconclusive
COC(=O)c1ncoc1-c1ccccc1C(=O)NCc1ccc(Cl)cc1	none
CC12CC[C@H]3[C@@H](CCC4(O)CC(O)CCC34/C=N/O)C1(O)CCC2C1=CC(=O)OC1 (stereo partly drawn)	FMDV FLuc 1.41µM, FMDV Renilla 1.78µM
COc1ccc(C2CC(=O)Nc3c2ncn3-c2cccc(C(F)(F)F)c2)cc1OC (stereo not drawn)	none
CC(=O)Nc1ccc(S(=O)(=O)N2CCC(Oc3ccc(-n4cnnn4)cc3)CC2)cc1	none
COc1cc(C(=O)N2CCC(c3nc4ccccc4s3)CC2)cc(OC)c1OC	FMDV FLuc inconclusive
CCn1c(NCc2ccccc2)nc2c1c(=O)n(C)c(=O)n2C	none
CC1=C2C(=O)CC(C)CC2=Nc2ccccc2N1 (stereo not drawn)	none
CCCC(NC(=O)C1CCC1)C12CC3CC(CC(C3)C1)C2 (stereo not drawn)	none
CCOc1ccc(OC(=O)c2c(-c3ccccc3Cl)noc2C)cc1	FMDV FLuc 28µM, FMDV Renilla inconclusive
COc1ccc(OC)c(/C=C2\Oc3cc(OS(=O)(=O)c4ccccc4)ccc3C2=O)c1	none
O=C1c2c(O)ccc(O)c2C(=O)c2c(NCCNCCO)ccc(NCCNCCO)c21	FMDV FLuc 28µM, FMDV Renilla inconclusive
COc1ccc(CNC(=O)CSC2=NC3(CCCCC3)N=C2c2cccs2)cc1	none
CC1=C(C#N)C(c2ccccc2C)C(C#N)=C(C)N1	none
Cc1c2cnn(-c3ccccc3)c(=O)c2c(C)n1CC(=O)N1CCN(c2cccc(Cl)c2)CC1	none
N#CCOc1ccc(C(=O)/C=C/c2cccc(Br)c2)cc1	none
Cc1cc(N2CCOCC2)nc(Nc2ccc(NC(=O)c3ccccc3)cc2)n1	none
COc1ccc(NC(=O)c2ccc(Cl)cc2)c2cccnc12	none
CC(NCc1ccccn1)C12CC3CC(CC(C3)C1)C2 (stereo not drawn)	none
COc1ccc(N(Cc2nnc(-c3ccc(Cl)cc3)o2)S(=O)(=O)c2ccc(C(C)=O)cc2)cc1	none
